The source made the active and inactive calls. Rule for the calls: active = hit-call score of the fitted dose curve at least 0.9, where 1 is the maximum; inactive = score below 0.9.
The molecules below were run on Thrombomodulin, THBD (gene 7056) (assay: BSK_CASM3C_Thrombomodulin: BioMAP Diversity Plus: CASM3C Assay for Thrombomodulin Biomarker Activity (AID 2283051;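 note: thrombomodulin protein level measured by ELISA 24 h after dosing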)). Conditions: primary human coronary artery smooth muscle cells; actives raise or lower the signal.

SMILES	outcome	AC50
O=C1C(Cl)=C(Cl)C(=O)C(Cl)=C1Cl	inactive	
N#CCCCCC#N	inactive	
CC(C)(c1cc(Cl)c(O)c(Cl)c1)c1cc(Cl)c(O)c(Cl)c1	inactive	
COCC(=O)N(c1c(C)cccc1C)N1CCOC1=O	inactive	
CC(C)CCCCCCCOP(=O)(Oc1ccccc1)Oc1ccccc1	inactive	
C=CCN(CC=C)C(=O)C(Cl)Cl	inactive	
c1ccc(Nc2ccc3ccccc3c2)cc1		8.69 µM (active)
Cc1ccc(OP(=O)(Oc2ccc(C)cc2)Oc2ccc(C)cc2)cc1 (tested in a mixture with another compound)	inactive	
O=S(=O)(c1ccccc1)c1ccccc1	inactive	
CC(=O)/C=C/c1ccccc1	inactive	

Each molecule was assayed on Tissue Factor, F3 (gene 2152) (assay: BSK_CASM3C_TissueFactor: BioMAP Diversity Plus: CASM3C Assay for Tissue Factor Biomarker Activity (AID 2283052;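 note: cell surface tissue factor protein level read by ELISA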)). Conditions: primary human coronary artery smooth muscle cells; actives raise or lower the signal.

SMILES	AC50	outcome
O=C1C(Cl)=C(Cl)C(=O)C(Cl)=C1Cl	6.19 µM (active)	
N#CCCCCC#N		inactive
CC(C)(c1cc(Cl)c(O)c(Cl)c1)c1cc(Cl)c(O)c(Cl)c1	10.9 µM (active)	
COCC(=O)N(c1c(C)cccc1C)N1CCOC1=O		inactive
CC(C)CCCCCCCOP(=O)(Oc1ccccc1)Oc1ccccc1		inactive
C=CCN(CC=C)C(=O)C(Cl)Cl		inactive
c1ccc(Nc2ccc3ccccc3c2)cc1		inactive
Cc1ccc(OP(=O)(Oc2ccc(C)cc2)Oc2ccc(C)cc2)cc1 (tested in a mixture with another compound)		inactive
O=S(=O)(c1ccccc1)c1ccccc1		inactive
CC(=O)/C=C/c1ccccc1		inactive

What follows are molecules tested on Interferon-gamma inducible Protein 10 (IP10), CXCL10 (gene 3627) (assay: BSK_hDFCGF_IP10: BioMAP Diversity Plus: hDFCGF Assay for Interferon-gamma inducible Protein 10 (IP10) Biomarker Activity (AID 2283053)). Conditions: primary human foreskin fibroblasts; actives raise or lower the signal.
In short: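 Human foreskin fibroblast primary cells (hDFCGF system) were dosed with chemical and assayed at 24 h; IP-10 measured by ELISA. Activity fitted bidirectionally relative to DMSO negative control as baseline.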

SMILES	AC50	outcome
O=C1C(Cl)=C(Cl)C(=O)C(Cl)=C1Cl	20 µM (active)	
N#CCCCCC#N		inactive
CC(C)(c1cc(Cl)c(O)c(Cl)c1)c1cc(Cl)c(O)c(Cl)c1	11.5 µM (active)	
COCC(=O)N(c1c(C)cccc1C)N1CCOC1=O		inactive
CC(C)CCCCCCCOP(=O)(Oc1ccccc1)Oc1ccccc1	9.26 µM (active)	
C=CCN(CC=C)C(=O)C(Cl)Cl		inactive
c1ccc(Nc2ccc3ccccc3c2)cc1	36.2 µM (active)	
Cc1ccc(OP(=O)(Oc2ccc(C)cc2)Oc2ccc(C)cc2)cc1 (tested in a mixture with another compound)		inactive
O=S(=O)(c1ccccc1)c1ccccc1		inactive
CC(=O)/C=C/c1ccccc1		inactive

Each molecule was assayed on Urokinase-type plasminogen activator receptor (uPAR), PLAUR (gene 5329) (assay: BSK_CASM3C_uPAR: BioMAP Diversity Plus: CASM3C Assay for Urokinase-type plasminogen activator receptor (uPAR) Biomarker Activity (AID 2283054;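 note: cell-surface uPAR protein level quantified by ELISA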)). Conditions: primary human coronary artery smooth muscle cells; actives raise or lower the signal.

SMILES	AC50	outcome
O=C1C(Cl)=C(Cl)C(=O)C(Cl)=C1Cl	20 µM (active)	
N#CCCCCC#N		inactive
CC(C)(c1cc(Cl)c(O)c(Cl)c1)c1cc(Cl)c(O)c(Cl)c1	32.5 µM (active)	
COCC(=O)N(c1c(C)cccc1C)N1CCOC1=O		inactive
CC(C)CCCCCCCOP(=O)(Oc1ccccc1)Oc1ccccc1		inactive
C=CCN(CC=C)C(=O)C(Cl)Cl		inactive
c1ccc(Nc2ccc3ccccc3c2)cc1		inactive
Cc1ccc(OP(=O)(Oc2ccc(C)cc2)Oc2ccc(C)cc2)cc1 (tested in a mixture with another compound)	1.11 µM (active)	
O=S(=O)(c1ccccc1)c1ccccc1		inactive
CC(=O)/C=C/c1ccccc1		inactive

What follows are molecules tested on Vascular cell adhesion molecule 1 (VCAM1), VCAM1 (gene 7412) (assay: BSK_CASM3C_VCAM1: BioMAP Diversity Plus: CASM3C Assay for Vascular cell adhesion molecule 1 (VCAM1) Biomarker Activity (AID 2283055;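 note: VCAM-1 protein level quantified by ELISA on the cells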)). Conditions: primary human coronary artery smooth muscle cells; actives raise or lower the signal.

SMILES	AC50	outcome
O=C1C(Cl)=C(Cl)C(=O)C(Cl)=C1Cl	15.3 µM (active)	
N#CCCCCC#N		inactive
CC(C)(c1cc(Cl)c(O)c(Cl)c1)c1cc(Cl)c(O)c(Cl)c1	20 µM (active)	
COCC(=O)N(c1c(C)cccc1C)N1CCOC1=O		inactive
CC(C)CCCCCCCOP(=O)(Oc1ccccc1)Oc1ccccc1		inactive
C=CCN(CC=C)C(=O)C(Cl)Cl		inactive
c1ccc(Nc2ccc3ccccc3c2)cc1		inactive
Cc1ccc(OP(=O)(Oc2ccc(C)cc2)Oc2ccc(C)cc2)cc1 (tested in a mixture with another compound)		inactive
O=S(=O)(c1ccccc1)c1ccccc1		inactive
CC(=O)/C=C/c1ccccc1		inactive

These molecules were tested on Collagen III, COL3A1 (gene 1281) (assay: BSK_hDFCGF_CollagenIII: BioMAP Diversity Plus: hDFCGF Assay for Collagen III Biomarker Activity (AID 2283056)). Conditions: primary human foreskin fibroblasts; actives raise or lower the signal.
In short: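 Cells: human foreskin fibroblasts, primary. Dosing followed by 24 h incubation, then ELISA for collagen III. Both increases and decreases scored relative to DMSO.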

SMILES	AC50	outcome
O=C1C(Cl)=C(Cl)C(=O)C(Cl)=C1Cl	20 µM (active)	
N#CCCCCC#N		inactive
CC(C)(c1cc(Cl)c(O)c(Cl)c1)c1cc(Cl)c(O)c(Cl)c1	29.6 µM (active)	
COCC(=O)N(c1c(C)cccc1C)N1CCOC1=O		inactive
CC(C)CCCCCCCOP(=O)(Oc1ccccc1)Oc1ccccc1	5.29 µM (active)	
C=CCN(CC=C)C(=O)C(Cl)Cl		inactive
c1ccc(Nc2ccc3ccccc3c2)cc1	30.7 µM (active)	
Cc1ccc(OP(=O)(Oc2ccc(C)cc2)Oc2ccc(C)cc2)cc1 (tested in a mixture with another compound)	12.9 µM (active)	
O=S(=O)(c1ccccc1)c1ccccc1		inactive
CC(=O)/C=C/c1ccccc1		inactive

The molecules below were run on Epidermal growth factor receptor (EGFR), EGFR (gene 1956) (assay: BSK_hDFCGF_EGFR: BioMAP Diversity Plus: hDFCGF Assay for Epidermal growth factor receptor (EGFR) Biomarker Activity (AID 2283057)). Conditions: primary human foreskin fibroblasts; actives raise or lower the signal.
In short: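 Primary human foreskin fibroblasts were exposed to compound for 24 h, after which cell-surface EGFR was quantified by ELISA. Activity was fitted bidirectionally against the DMSO negative control as baseline.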

SMILES	outcome	AC50
O=C1C(Cl)=C(Cl)C(=O)C(Cl)=C1Cl	inactive	
N#CCCCCC#N	inactive	
CC(C)(c1cc(Cl)c(O)c(Cl)c1)c1cc(Cl)c(O)c(Cl)c1	inactive	
COCC(=O)N(c1c(C)cccc1C)N1CCOC1=O	inactive	
CC(C)CCCCCCCOP(=O)(Oc1ccccc1)Oc1ccccc1		3.97 µM (active)
C=CCN(CC=C)C(=O)C(Cl)Cl	inactive	
c1ccc(Nc2ccc3ccccc3c2)cc1	inactive	
Cc1ccc(OP(=O)(Oc2ccc(C)cc2)Oc2ccc(C)cc2)cc1 (tested in a mixture with another compound)	inactive	
O=S(=O)(c1ccccc1)c1ccccc1	inactive	
CC(=O)/C=C/c1ccccc1	inactive	

Reference: PubChem BioAssay (EPA / NIEHS)
